CBFb-RUNX1 inh – qHTS Assay for Compounds Blocking the Interaction Between CBF-beta and RUNX1 for the Treatment of Acute Myeloid Leukemia. 230,000 tested, under 10 active. Runt-related transcription factor 1 (Homo sapiens) + Core-binding factor subunit beta …. AID 1477, 2009. Potency, µM (top dose mostly 59.8 µM), for inactives: top-dose activity, negative = inhibition, most hits filed as inhibitors. AlphaScreen CBFb-His/RUNX1-biotin binding, biochemical; further: % of control where 0% means no effect
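AlphaScreen binding: CBFb-His and RUNX1-biotin (30 nM each) preincubated 20 min, compound added for 15 min, then nickel and streptavidin beads for 90 min, all at room temperature. Disruption of the interaction by any mechanism counts as activity.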
ERG Ets-DNA blk – qHTS for Small Molecule Inhibitors of the ERG Ets/DNA interaction. Transcriptional regulator ERG (Homo sapiens), P11308. fluorescence polarization, His-ERG Ets domain / labelled DNA. Potency, µM (titrated, usually from 76.9 µM), inactives show top-dose FP activity, negative = inhibition, actives largely listed as inhibitors. 370,000 compounds, 0.028% hits; active means well fitted inhibition curve with a large enough effect in the polarisation, with a control signal flat; inconclusive means small, poorly fitted or top-dose-only effect, or effect the other way, or a change in a side signal; inactive means no such curve, though single readings can be large or run the other way; the % refers to the polarisation;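 further: polarization taken with two DNA probes labelled with fluorescein and Texas red; potency means the concentration at half of the fitted maximal effect; % of control where 0% means no effect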
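His-tagged ERG Ets domain (1 uM in the protein solution; 300mM KCl, 50mM Tris-HCl, 1mM EDTA, 1mM DTT, pH 7.5) received compound, then a probe mix of 5 nM fluorescein-DNA and 100nM Texas-615-DNA. Fluorescence polarization was read for both dyes.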
TRb-SRC2 inh – qHTS for Inhibitors of the Interaction of Thyroid Hormone Receptor and Steroid Receptor Coregulator 2. Thyroid hormone receptor beta (Homo sapiens), P10828. TRbeta-SRC2 peptide binding, fluorescence polarization; receptor liganded with 1 µM T3. Potency, µM (series often up to 106 µM), without a hit: at the highest dose activity change, negative = inhibition, hits mostly inhibitors. 280,000 compounds, 0.065% hits. AID 1469, 2008;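 further: potency means the concentration at half of the fitted maximal effect; plate controls were bound peptide for no effect and peptide without receptor for full effect; nearly all actives have a fitted effect of over 50% in size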
Target sequence (P10828 whole entry, looked up): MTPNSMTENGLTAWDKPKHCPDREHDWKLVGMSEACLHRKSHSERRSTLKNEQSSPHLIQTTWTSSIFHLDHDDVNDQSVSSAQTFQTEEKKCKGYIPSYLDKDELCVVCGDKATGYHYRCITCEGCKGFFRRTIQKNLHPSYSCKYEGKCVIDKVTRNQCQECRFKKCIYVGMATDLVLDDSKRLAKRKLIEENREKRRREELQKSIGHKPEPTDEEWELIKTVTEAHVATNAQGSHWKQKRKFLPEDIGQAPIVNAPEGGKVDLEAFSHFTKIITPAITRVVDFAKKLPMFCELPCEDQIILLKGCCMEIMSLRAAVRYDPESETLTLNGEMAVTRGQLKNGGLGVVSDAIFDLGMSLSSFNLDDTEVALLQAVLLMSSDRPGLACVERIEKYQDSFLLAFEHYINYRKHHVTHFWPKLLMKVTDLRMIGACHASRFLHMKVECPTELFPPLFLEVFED
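Human TRb LBD (0.6 uM) plus Texas Red-labeled SRC2 peptide (20 nM), 1uM T3, 5% DMSO, 5 hr at ambient temperature. Decreased polarization (555/632 nm) flags inhibition; data normalized to free and bound peptide controls.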
RGS12 GoLoco inh – qHTS Assay for Inhibitors of RGS12 GoLoco Motif Activity (Red Fluorophore) | Guanine nucleotide-binding protein G(i) subunit alpha-1 (Homo sapiens), P63096 | AID 880, 2007 | Gai1:RGS12 GoLoco peptide FP, rhodamine, 10 min | 230,000 compounds, 0.44% hits | Potency, µM (top dose mostly 61.6 µM), without a hit: at the top dose activity, negative = inhibition, hits mostly inhibitors; active means well fitted inhibition curve with a large enough effect, not every such curve was filed as active; inactive means no such curve, though single readings can be large or run the other way; further: potency means the concentration at half of the fitted maximal effect; on the % scale 0 is the no-effect control and ±100 the full control effect; nearly all actives have a fitted effect of over 30% in size
TexasRed fluor – Total Fluorescence Counterscreen for Inhibitors of the Interaction of Thyroid Hormone Receptor and Steroid Receptor Coregulator 2. TRb/SRC2 Texas Red total fluorescence interference. Potency, µM (doses to about 106 µM), for the others: at the highest dose fluorescence change, negative = quenching. 280,000 compounds, 0.29% hits; active means well fitted curve in either direction with a large enough effect; inconclusive means small, poorly fitted or top-dose-only effect; further: potency means the concentration at half of the fitted maximal effect; on the % scale 0 is the no-effect control and ±100 the full control effect
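Human TRβ ligand-binding domain (0.6 uM) and Texas Red SRC2 peptide (20 nM) in Tris buffer with 1 uM T3 and 5% DMSO were incubated with pinned compound for 5 hr at ambient temperature. Total fluorescence was computed as S + 2P (555/632 nm).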
Numbers without * were called inactive; ? = inconclusive; . = not tested or not shown; ! = not confirmed by another sample; [ ] = another dose, or the depositor's remark. Many of the other results were omitted from the sample, so hits are more common in it than they were. Unless noted, the call rests on the fitted dose curve; in most records, active means well fitted curve in the direction sought with a large enough effect; inconclusive means small, poorly fitted or top-dose-only effect, or another doubt; inactive means no such curve, though single readings can be large; an effect the other way counts as inactive or inconclusive.

SMILES	CBFb-RUNX1 inh	ERG Ets-DNA blk	TRb-SRC2 inh	RGS12 GoLoco inh	TexasRed fluor
Cc1ccc(Cl)cc1N1CCN(S(=O)(=O)c2ccc3c(c2)CC(C)N3C(=O)C2CCC2)CC1 (centres undefined)	.	1%	-13%	.	16µM*[quencher]
O=C1C=C(c2cccc(CO)c2)C[C@@H](c2ccc(F)cc2)C1	.	4%	.	.	.
COc1ccccc1N1CCN(c2cc(C)nc3nncn23)CC1	.	2%	-2%	.	-1%
COC(=O)c1c(NC(=O)Cc2coc3cc(C)ccc23)sc2c1CCC2	.	4%	20%[53 µM]	.	3.5µM*[quencher]
C[N+]1(CCCCCCC(=O)/C=N/O)CCCCCC1	2%	-2%	5%	13µM*	0%
OC1CCC(C2CCCCC2)CC1 (centres undefined)	.	.	-1%[201 µM]	.	-10%[201 µM]
CCCC(=O)Nc1ccc2nc(SCC(=O)Nc3ccc(N4CCOCC4)c(Cl)c3)sc2c1	0%	0%	-18%	4.5µM*	0%
Brc1ccc(C2Nc3cccc4cccc(c34)N2)o1	.	.	24%	-27%	2.8µM*[quencher]
N#CC1=C(N)N(c2ccc(F)cc2)C2=C(C1c1ccc(O)cc1)S(=O)(=O)CC2 (centres undefined)	?	41%	?	236%	45µM*[fluorescent]
CCc1ccc(-n2c(=O)c3c4c(sc3n(Cc3ccccc3C#N)c2=O)CCC4)cc1	.	4%	0%	.	4%
Brc1ccc(Br)c(Br)c1	.	.	4%[201 µM]	.	-4%[201 µM]
O=C(NCc1cccs1)c1ccc2c(c1)sc1nc(-c3ccc(F)cc3)cn12	.	-5%	-10%	.	-4%
S=C([S-])NCCNC(=S)[S-].[Mn+2]	.	.	4%[201 µM]	.	3%[201 µM]
O=C(Nc1ccc(Cl)cc1)c1ccc2nsnc2c1	-2%	-5%	-5%	-7%	-2%
COc1cccc(NC(=O)CSC2=Nc3ccccc3C3=NC(CC(=O)NCc4ccc5c(c4)OCO5)C(=O)N23)c1 (centres undefined)	.	-4%	-1%	.	-5%
COc1ccc(S(=O)(=O)Nc2ccc(F)cc2F)cc1C(=O)N1CCOCC1	.	-3%	.	.	.
C[N+](C)(C)CCCCCCC(=O)/C=N/O	9%	7%	-3%	1.8µM*	-2%
Cc1cc(O)c(C=Nc2cccc(Cl)c2)c(=O)o1	-26%	91%	?	156%	45µM*[fluorescent]
Cn1cccc1C(=O)N1CCC[C@@]2(CCN(Cc3cc(C(F)(F)F)cc(C(F)(F)F)c3)C2)C1	.	.	.	8%	.
CC1CCN(CC[S-])CC1.O.O.[Cl][Pt]	.	.	.	2%[14.2 µM]	.
Cc1sc2nc(SCc3nc(-c4ccccc4)no3)n(-c3ccccc3)c(=O)c2c1C	2%	-8%	-18%	10µM*	-1%
Cc1ccc(C(=O)c2cn(Cc3ccc(Cl)cc3)c3nc(C)ccc3c2=O)cc1	.	-10%	0%	.	4%
Cc1ccc(S(=O)(=O)NCCc2nnc3ccc(SCc4ccccc4F)nn23)cc1	.	-2%	-8%	.	1%
O=C(NCc1cccs1)C1CCN(C(=O)N2CCOc3ccc(Cl)cc32)CC1	.	-5%	-8%	.	4%
CC(C)(C)c1n[nH]c(=O)n(N)c1=O	.	.	-4%[201 µM]	.	2%[201 µM]
SMILES	CBFb-RUNX1 inh	ERG Ets-DNA blk	TRb-SRC2 inh	RGS12 GoLoco inh	TexasRed fluor
C[Si]1(C)O[Si](C)(C)O[Si](C)(C)O[Si](C)(C)O1	.	.	6%[201 µM]	.	5%[201 µM]
CCCOP(=O)(c1ccc(N(C)C)cc1)C(Nc1ccccc1)c1ccc(N(C)C)cc1 (centres undefined)	-6%	11%	-19%[53 µM]	-9%	32µM*[quencher]
[ClH+][Cu][ClH+].[Cu].[OH2+]c1ccc2ccccc2c1CN1CCCCC1.[OH2+]c1ccc2ccccc2c1CN1CCCCC1	.	.	.	-17%[14.2 µM]	.
O=C(/C=N/O)NCc1cccnc1	6%	.	13%	.	2%
N#C/C(=C\C1=C(N2CCOCC2)C(=C\c2ccc(Cl)cc2)/CC1)C(=O)Nc1ccccc1F	0%	-2%	40µM*	-119%	50µM*[fluorescent]
O=C(COC(=O)c1ccccc1-n1cnnn1)c1ccc(F)cc1	.	4%	.	.	.
C[Si](Cl)(Cl)[Si](C)(Cl)Cl	.	.	5%[201 µM]	.	1%[201 µM]
O=C(Nc1cccc(C(F)(F)F)c1)C1CCCN(S(=O)(=O)c2cccc3nsnc23)C1 (centres undefined)	.	-8%	-1%	.	-1%
Cc1ccc2cccc(NC(=O)COc3cc(C)c(Cl)c(C)c3)c2n1	.	0%	6%	.	3%
Cc1ccc(NC(=O)CN2C(=O)N/C(=C/c3ccco3)C2=O)cc1	?	-9%	11%	17%	50µM*[quencher]
CN(C(=S)Nc1cccnc1)c1ccc(O)cc1	?	-5%	35µM*	-14%	-16%
OC1CCCCCCCCCCC1	.	.	1%[201 µM]	.	-3%[201 µM]
CCCn1c(/C=C/c2ccco2)nc2ccccc21	-6%	13%	-19%[53 µM]	156%	3.5µM*[quencher]
O=C(NCC(c1cccnc1)N1CCN(Cc2ccccc2)CC1)C(=O)Nc1cccc(F)c1 (centres undefined)	.	-10%	-14%	.	0.25µM*[quencher]
CC1OC23CCCCC2C(C#N)(C(=N)O3)C1(C#N)C#N (centres undefined)	0%	-4%	-12%	-31%	3%
COC1=CC(=O)c2ccccc2C1=O	.	4%	.	.	.
CC1=C(C#N)C(=O)OC(C)(C)C1	6%	?	?	-46%	45µM*[fluorescent]
CCc1ccc(CN(C(=O)Nc2cccc(Cl)c2)c2ccccn2)cc1	.	-1%	-11%	.	355µM*[quencher]
Cn1c(=Nc2ccc(N3CCOCC3)cc2)ccc2ccccc21	1%	-12%	-4%	0.32µM*	-2%
CCN(CC)c1cccc(OC2=NS(=O)(=O)c3ccccc32)c1	-12%	?	40µM*	.	45µM*[fluorescent]
Cc1ccc2c(Cl)cc(Cl)c(OCC(=O)OCC(=O)Nc3ccc(C#N)cc3)c2n1	-3%	-6%	-7%	20µM*	-3%
CCOC(=O)c1ccc2c(c1)[n+](CC)c(C)n2-c1ccccc1	-2%	4%	1%	10%	2%
COc1ccc(S(=O)(=O)N2CCCCCC2)cc1NC(=O)CN(C)Cc1ccc2c(c1)OCO2	.	25%	.	.	.
Nc1cc(C(=O)O)c(N)c2c1C(=O)c1ccccc1C2=O	.	-1%	40µM*	-11%	45µM*[fluorescent]
CCOC(=O)c1ccc(N2C(=O)c3n[nH]c(-c4cccs4)c3C2c2cccc(F)c2)cc1 (centres undefined)	.	6%	-6%	.	0%

Source: PubChem BioAssay
